Experimental data reported in PubChem BioAssay AID504329 (Southern Research Specialized Biocontainment Screening …, 2011).
The campaign covered roughly 340,000 compounds. About 1,000 (0.29%) were called active. The list is a sample of the results. Entries with a potency or affinity are not part of this list. Unmarked numbers belong to inactive results. Cut-off read from the data, not from the text of the source: inconclusive = inhibition above about 27% without an active follow-up result; inactive = below that.

experiment: NS1A inhibition, H1N1 influenza, cell based functional assay (AID 504329); conditions: percent inhibition, at 12.5 µM, stronger effect = higher value

Row | SMILES | inhibition
1 | Oc1ccc(Cl)cc1/C=N/c1nccs1 | -1.76%
2 | Cc1ccc(O)c(N=Nc2nccs2)c1 | 26.6%
3 | O=C(OCC(=O)N1CCN(c2ccccc2)CC1)c1ccc2ncsc2c1 | 3.79%
4 | CC(C)(CO)NS(=O)(=O)c1ccc2c(c1)C(=O)c1cc(S(=O)(=O)NC(C)(C)CO)ccc1-2 | -3.45%
5 | COc1ccc(C(=O)NC2CCc3ccccc32)cc1OC1CCN(C(C)=O)CC1 (stereo not drawn) | -1.94%
6 | CS(=O)(=O)N1CCc2cc(S(=O)(=O)NCCNS(=O)(=O)c3ccc4c(c3)CCN4S(C)(=O)=O)ccc21 | -9.03%
7 | Fc1cccc(CN2CCSCC2)c1 | -2.65%
8 | O=C(NCC(c1ccco1)N1CCc2ccccc21)C(=O)Nc1ccc(F)cc1F (stereo not drawn) | -6.42%
9 | Cc1cc(N/N=C/c2ccc(O)cc2O)c2ccccc2n1 | 0.21%
10 | Oc1ccc(/C=N/Nc2cccc(Cl)n2)c(O)c1 | 10.3%
11 | Cc1nc2ccccc2nc1N/N=C/c1ccc(O)cc1 | 13.5%
12 | Oc1cccc(C=NNc2ccccn2)c1 | -19.8%
13 | Clc1nccnc1N/N=C/c1ccc(Br)cc1 | -20.8%
14 | O=[N+]([O-])c1ccccc1/C=N/Nc1nccnc1Cl | 1.6%
15 | CCN(CC)S(=O)(=O)c1ccc(N/N=C/c2ccc(O)cc2)nc1 | 7.84%
16 | CCN(CC)S(=O)(=O)c1ccc(N/N=C/c2cc(OC)ccc2O)nc1 | 5.6%
17 | CC(C)(NO)/C(=N/O)c1cccs1 | 3.4%
18 | CC(C(=O)N1CCc2ccccc21)N1CCN(c2cccc(C(F)(F)F)c2)CC1 (stereo not drawn) | -0.63%
19 | CCOC(=O)CSC1=N/C(=C\c2ccc(OC)c(OC)c2)C(=O)N1C | 2.72%
20 | COc1ccc(-c2ccc3nnc(SCC(=O)N4CCCC4)n3n2)cc1 | -5.09%
21 | O=C(Nc1nccs1)c1cccnc1Cl | -9.22%

Row | SMILES | inhibition
22 | CCc1nnc(NCn2nc(C)cc2C)s1 | 6.15%
23 | Oc1ccc(/C=N/Nc2nccnc2Cl)cc1 | 5.54%
24 | C=CCc1c(C)nc(C)nc1N/N=C/c1ccc(F)cc1 | -0.47%
25 | C=CCc1c(C)nc(C)nc1N/N=C/c1ccccc1 | -4.1%
26 | Oc1ccc(/C=N/Nc2ccnc3cc(Cl)ccc23)c(O)c1 | -16%
27 | Cc1c(OCC(F)(F)F)ccnc1CSc1nc2ccccc2[nH]1 | -9.09%
28 | CCOc1ccc(OCCC(=O)N(CCCOC)c2c(N)n(Cc3ccccc3)c(=O)[nH]c2=O)cc1 | -2.75%
29 | O=C1NC(=O)c2cc3ccccc3cc21 | -8.8%
30 | O=C(Cn1ccccc1=O)NCc1ccc(F)cc1 | -15.8%
31 | COC1=C(Nc2ccccc2)C(=O)C(OC)=C(Nc2ccccc2)C1=O | 8.96%
32 | COc1ccc(NC2=C(c3ccc(OC)cc3)C(=O)c3ccccc32)cc1 | 5.77%
33 | CCOc1ccc(NC2=CC(=O)C(=O)c3ccccc32)cc1 | -7.73%
34 | COc1ccc(NC2=C(NCCO)C(=O)c3ccccc3C2=O)cc1 | 23.4%
35 | O=C1C(Cl)=C(Nc2ccc(O)cc2)C(=O)c2ccccc21 | 13.6%
36 | COc1ccc(C2=C(Nc3ccccc3)c3ccccc3C2=O)cc1 | -2.55%
37 | Cc1cccc(NC2=C(NCCO)C(=O)c3ccccc3C2=O)c1 | 26.8%
38 | NC1=C(Br)C(=O)c2ccccc2C1=O | 1.89%
39 | CSCCC(=O)NC1CCCN(CCc2ccccc2)C1 (stereo not drawn) | -10.8%
40 | O=C(NC1=NCCS1)c1cc(-c2cccs2)nc2ccccc12 | 1.99%
41 | Clc1cccc(CN2CCCCCCC2)c1Cl | -8.07%
42 | COc1cc(C2NC(=O)NC(C)=C2C(=O)OC2CCC(C)CC2)ccc1O (stereo not drawn) | -1.48%

Row | SMILES | inhibition
43 | CCC(=O)Nc1nc(-c2ccccc2)nc(SC)c1C(C)=O | 5.59%
44 | O=C(NCCCN1CCCC1=O)C(=O)NCC1OCCCN1S(=O)(=O)c1cc(F)ccc1F (stereo not drawn) | -6.67%
45 | Cc1ccc(C(=O)N2CCN(c3ccc(NC(=O)c4cccnc4Cl)cc3)CC2)cc1 | 0.28%
46 | COc1ccc(NC2=C(NC(C)=O)C(=O)c3ccccc3C2=O)cc1 | 0.92%
47 | Cc1ccc(NC2=C(N3CCCCC3)C(=O)c3ccccc3C2=O)cc1 | 28.7%
48 | COc1ccc(C2=C(Nc3ccc(C)cc3)c3ccccc3C2=O)cc1 | -3.38%
49 | O=C1C(Cl)=C(Nc2ccccc2)C(=O)c2ccccc21 | -3.5%
50 | CC(=O)c1ccc(NC2=C(N3CCOCC3)C(=O)c3ccccc3C2=O)cc1 | 3.86%
51 | Cc1ccc(NC2=C(Cl)C(=O)c3ccccc3C2=O)cc1 | 2.23%
52 | CCN(CC)c1ccc(NC2=C(Cl)C(=O)c3ccccc3C2=O)cc1 | 27.5%
53 | COC1=C(Nc2ccc(OC)cc2)C(=O)C(OC)=C(Nc2ccc(OC)cc2)C1=O | 0.15%
54 | CC(C)CC(OC(=O)c1cccs1)C(=O)NCC1CCCO1 (stereo not drawn) | 11.2%
55 | COc1ccccc1N1CCN(C(=O)c2ccc(S(=O)(=O)N3CCCC3)cc2)CC1 | 4.29%
56 | COc1ccc(NC(=O)COC(=O)CCc2ccc(S(=O)(=O)N3CCOCC3)cc2)cc1Cl | -1.5%
57 | CCOC(=O)c1sc2nc(N3CCOCC3)c3c(c2c1N)CCC3 | 8.09%
58 | Cc1ccc(CNC(=O)Cn2nnc3ccccc3c2=O)cc1 | -3.7%
59 | COC(=O)c1ccc(NC(=S)NC2CC(C)(C)NC(C)(C)C2)cc1 | -11.7%
60 | CCOC(=O)C1(CCCc2ccccc2)CCN(C(=O)c2cnn(CC)c2)CC1 | 0.777%
61 | O=C(NC(=S)Nc1ccc(F)c([N+](=O)[O-])c1)c1ccccc1F | 6.76%
62 | COc1cc(/C=C/C(=O)OCC(=O)NCCN2C(=O)CSC2=O)ccc1OCC#N | 1.99%
63 | CC(C)CN(C(=O)CCC(=O)OCc1ccc(Cl)cc1Cl)c1c(N)n(CC(C)C)c(=O)[nH]c1=O | -1.56%
